Measured values reported in PubChem BioAssay AID540321 (Johns Hopkins Ion Channel Center, 2011).
The source made the active and inactive calls.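 How the source made its calls: active means Inhibition of the Kir2.1 potassium channel over 30% at some tested dose, plus a fitted dose response curve; inactive means no Kir2.1 inhibition at any dose, or no curve fitted.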

target: Inward rectifier potassium channel 2 (Mus musculus) (UniProt P35561); assay: off-target blockade of inward rectifier Kir2.1 – cell-based, FluxOR thallium flux, CRC round 2, selectivity assay for KCNK9 inhibitor project, SAR follow-up (AID 540321); settings: Kir2.1-expressing cells; series mostly up to 30 µM
Sequence (P35561 whole entry, looked up): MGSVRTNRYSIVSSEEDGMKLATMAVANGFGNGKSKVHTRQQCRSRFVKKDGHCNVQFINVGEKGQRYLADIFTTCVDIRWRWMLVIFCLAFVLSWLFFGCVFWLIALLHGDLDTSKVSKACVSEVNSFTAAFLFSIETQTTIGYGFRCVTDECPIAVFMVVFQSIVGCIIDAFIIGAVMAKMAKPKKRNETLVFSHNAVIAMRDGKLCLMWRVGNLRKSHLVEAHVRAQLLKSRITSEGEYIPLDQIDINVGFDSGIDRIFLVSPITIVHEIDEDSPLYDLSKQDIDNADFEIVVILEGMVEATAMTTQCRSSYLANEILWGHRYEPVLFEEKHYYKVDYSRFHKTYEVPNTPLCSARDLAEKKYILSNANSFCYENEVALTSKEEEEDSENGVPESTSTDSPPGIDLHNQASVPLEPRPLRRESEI

outcome, inactive:
Cc1cccc(C(=O)Nc2cccc(NC(=O)c3cccc(Cl)c3)c2)c1, CCOc1ccccc1C(=O)Nc1cccc(NC(=O)c2cccc(C)c2)c1, CCOc1ccccc1NC(=O)c1cccc(NC(=O)c2ccccc2OC(F)(F)F)c1, O=C(Nc1cccc(NC(=O)c2ccccc2Cl)c1)c1ccccc1, CCOc1ccccc1NC(=O)c1cccc(NC(=O)c2ccc(C)cc2)c1, COc1ccccc1NC(=O)c1cccc(NC(=O)C2CCCCC2)c1, COc1cccc(C(=O)Nc2cccc(NC(=O)c3ccccc3)c2)c1, CCOc1ccccc1NC(=O)c1cccc(NC(=O)C2CCOC2)c1 (stereo not given), COc1ccccc1C(=O)Nc1cccc(NC(=O)c2ccccc2C)c1, CC(C1CC2CCC1C2)n1c(-c2ccccc2)n[nH]c1=S (stereo not given), CC(C1CC2CCC1C2)n1c(-c2ccc(Cl)cc2)n[nH]c1=S (stereo not given), CCOc1ccccc1NC(=O)c1cccc(NC(=O)c2cccc(C)c2)c1, CC(C1CC2CCC1C2)n1c(-c2ccccc2Cl)n[nH]c1=S (stereo not given), Cc1cccc(C(=O)Nc2cccc(NC(=O)c3ccc(C(F)(F)F)cc3)c2)c1, CCOc1ccccc1NC(=O)c1cccc(C(=O)NC2CCCC2)c1, O=C(Nc1cccc(NC(=O)c2cccs2)c1)c1ccccc1, O=C(Nc1ccccc1Cl)c1cccc(NC(=O)C2CCCC2)c1, O=C(Nc1cccc(NC(=O)c2ccc(C(F)(F)F)cc2)c1)c1ccccc1, COc1cccc(OC)c1C(=O)Nc1cccc(NC(=O)c2cccc(C)c2)c1, CCOc1cccc(NC(=O)c2cccc(NC(=O)C3CCCC3)c2)c1, CCOc1ccccc1NC(=O)c1cccc(NC(=O)c2cccc(OC)c2)c1, Cc1cccc(C(=O)Nc2cccc(NC(=O)c3ccc(Cl)cc3)c2)c1, O=C(Nc1cccc(NC(=O)C2CCCCC2)c1)c1ccccc1, Cc1cccc(C(=O)Nc2cccc(NC(=O)c3ccc(N(C)C)cc3)c2)c1, CC(c1ccco1)n1c(-c2ccoc2)n[nH]c1=S (stereo not given), CCOc1ccccc1NC(=O)c1cccc(NC(=O)CC2CCCCC2)c1, Cc1cccc(C(=O)Nc2cccc(NC(=O)c3ccccc3Cl)c2)c1, COc1ccccc1NC(=O)c1cccc(NC(=O)C2CCCC2)c1, COc1ccc(-c2n[nH]c(=S)n2C(C)C2CC3CCC2C3)cc1 (stereo not given), O=C(Nc1cccc(NC(=O)c2ccco2)c1)c1ccccc1, COc1ccccc1C(=O)Nc1cccc(NC(=O)c2cccc(C)c2)c1, CCOc1ccccc1NC(=O)c1cccc(NC(=O)c2ccccc2C)c1, O=C(Nc1cccc(NC(=O)c2ccccc2)c1)c1ccccc1, CCOc1ccccc1NC(=O)c1cccc(NC(=O)C2CCCCC2)c1, CCOc1ccccc1NC(=O)c1cccc(NC(=O)C(C)(C)C)c1
